In the library only some 3.5% were active in any assay of this set; here they are far more common.
Bead autofluor = flagged as autofluorescent in microsphere protease counterscreen; compound autofluorescence counterscreen, microsphere flow cytometry; hits give high values; fluorescence intensity (concentration not given with the values); 360,000 compounds, 3.1% hits; AID 624483; in the data active = fluorescence intensity above about 16000
BoNT-F LC inh = blocks Botulinum neurotoxin F light chain protease; AID 588497; inhibition, % at 10 µM; 360,000 compounds, 0.22% hits; Multiplex microsphere protease cleavage assay, flow cytometry; in the data active = inhibition above about 35%, passing the limit was not always enough
Anthrax LF prot = blocks Bacillus anthracis lethal factor protease | P15917 | 360,000 compounds, 0.12% hits | inhibition, % at 10 µM | multiplex microsphere protease cleavage assay, LF
SARS 3CLpro inh-1 = SARS-CoV 3CLpro protease inhibition; P0C6X7; recombinant SARS-CoV 3CLpro, quenched FRET peptide cleavage; inhibition, % at 6 µM; 290,000 compounds, 0.14% hits; in the data active = inhibition above about 12%
BoNT A protease = BoNT A light chain protease inhibition; 360,000 compounds, 0.17% hits; multiplex microsphere protease substrate cleavage, flow cytometry; inhibition, % at 10 µM
SARS 3CLpro inh-2 = confirmation of SARS coronavirus 3C-like protease inhibitors | shares compounds with SARS 3CLpro inh-1 | inhibition, % at 6 µM | 380 compounds, 36% hits | QFRET protease activity assay, 3CLpro | AID 1879; in the data active = inhibition above about 13%
Large screens that a line does not name were inactive (follow-up assays come after a bar, where shown). Cut-off read from the data, not from the text of the source, unless noted: active = inhibition above about 30%; inconclusive = no clear call, values can overlap the other calls; inactive = below that.

O=C(OCCCN=C1NS(=O)(=O)c2ccccc21)c1cccs1	none
Cc1noc(C)c1S(=O)(=O)Nc1ccc(C(=O)Nc2ccc(OC(F)(F)F)cc2)cc1	SARS 3CLpro inh-1 13 | SARS 3CLpro inh-2 inactive
CC(C)OP(=O)(OC(C)C)C1(NS(=O)(=O)c2ccc(Cl)cc2)C=C(Cl)C(=O)C(Cl)=C1	SARS 3CLpro inh-1 17 (no result: Bead autofluor, BoNT-F LC inh, Anthrax LF prot, BoNT A protease) | SARS 3CLpro inh-2 inactive
Cc1cc(=O)oc2cc(OC(=O)c3ccco3)ccc12	SARS 3CLpro inh-1 29 | SARS 3CLpro inh-2 70
O=C(Cn1nnc2ccccc21)N/N=C\c1cccs1	SARS 3CLpro inh-1 14 | SARS 3CLpro inh-2 16
Cc1nc(SCc2cccc(F)c2)c2oc3ccccc3c2n1	BoNT-F LC inh inconclusive
Nc1cc(=O)nc(SCC(=O)Nc2ccccc2Cl)n1-c1ccccc1	none
CCc1cc(=O)oc2cc(OC(=O)c3ccco3)ccc12	SARS 3CLpro inh-1 68 | SARS 3CLpro inh-2 71
COc1cccc(N2CCN(Cc3nc(N)nc(Nc4ccccc4OC)n3)CC2)c1	none
CCN(C(=O)CSc1nc2nc(C)cc(C)n2n1)c1ccccc1	none
CC(=O)Nc1ccc(NC(=O)c2ccc(N(Cc3ccccc3C)S(C)(=O)=O)cc2)cc1	none (no result: SARS 3CLpro inh-1)
CCOc1cc(C(N)=O)cc(Br)c1OC	SARS 3CLpro inh-1 15 | SARS 3CLpro inh-2 inactive
C[C@@]12C(=O)N(c3cccc(F)c3)C(=O)N1[C@H](c1ccc(F)cc1)[C@@H]1C(=O)N(C3CCCCC3)C(=O)[C@@H]12	SARS 3CLpro inh-1 14 | SARS 3CLpro inh-2 inactive
COc1ccc(C)cc1NC(=O)CSc1nc2scc(C)c2c(=O)[nH]1	SARS 3CLpro inh-1 13 | SARS 3CLpro inh-2 inactive
O=C(CSc1ccc(F)cc1)Nc1ccc2c(c1)C(=O)NC2=O	SARS 3CLpro inh-1 13 | SARS 3CLpro inh-2 inactive
CNC(=S)Nc1cc(Cl)ccc1Oc1ccccc1	none
Nc1c(C(O)(C(F)(F)F)C(F)(F)F)cc(C(O)(C(F)(F)F)C(F)(F)F)c2ccccc12	SARS 3CLpro inh-1 14 | SARS 3CLpro inh-2 inactive
COc1ccc2nc(SCC(=O)Nc3ccccc3C#N)[nH]c2c1	none
O=C(Nc1cccc(C(F)(F)F)c1)c1cc(-c2ccco2)on1	none
Cc1nn(-c2cccc(Cl)c2)c2nc(-c3ccco3)cc(C(=O)O)c12	none (no result: Bead autofluor, BoNT-F LC inh, Anthrax LF prot, BoNT A protease)
COc1ccc(CCNC(=O)C2CCCN(S(=O)(=O)N3CCCCCC3)C2)cc1OC (centres undefined)	none
FC(F)(F)c1nnc2sc(-c3ccccn3)nn12	none
O=C(NC1CCCCC1)N1CCCCCC1	none
CCOC(=O)c1ccc(CNCc2ccc(Br)cc2)cc1	none
O=C(/C=C/c1ccccc1Cl)Nc1cccnc1	SARS 3CLpro inh-1 16 | SARS 3CLpro inh-2 21
CCOc1ccc(NC(=O)CSc2nc(NS(=O)(=O)c3ccc(C)cc3)cc(=O)[nH]2)cc1	SARS 3CLpro inh-1 13 | SARS 3CLpro inh-2 inactive
Cc1nc(-c2cccc(N)c2)cs1	none
O=C(Oc1ccc(Cl)cc1N1C(=O)CCC1=O)c1ccco1	SARS 3CLpro inh-1 15 (no result: Bead autofluor, BoNT-F LC inh, Anthrax LF prot, BoNT A protease) | SARS 3CLpro inh-2 18
O=C(NCc1ccco1)C(c1ccco1)N(Cc1cccs1)C(=O)Cn1nnc2ccccc21 (centres undefined)	SARS 3CLpro inh-1 14 | SARS 3CLpro inh-2 inactive
COc1cccc(C(=O)CSc2nccn2C)c1	none
CCC(C)(C)NC(=O)C(c1cccn1C)N(C(=O)Cn1nnc2ccccc21)c1ccc(NC(C)=O)cc1 (centres undefined)	SARS 3CLpro inh-1 46 | SARS 3CLpro inh-2 50
CCN(CC)c1ccc2cc(-c3nnc(-c4ccccc4)o3)c(=O)oc2c1	none
O=C(NCc1ccco1)C(c1ccco1)N(CCc1ccccc1)C(=O)Cn1nnc2ccccc21 (centres undefined)	SARS 3CLpro inh-1 26 | SARS 3CLpro inh-2 28
COc1ccccc1/C=C/C(=O)c1cc(Br)ccc1OC(=O)c1ccco1	SARS 3CLpro inh-1 15 | SARS 3CLpro inh-2 50
Cc1nn(Cc2c(F)c(F)c(F)c(F)c2F)c(C)c1NC(=O)c1c([N+](=O)[O-])c(C)nn1C	none
CC(=O)n1cc(N(C(=O)CCl)c2ccc([N+](=O)[O-])cc2)c2ccccc21	SARS 3CLpro inh-1 14 (no result: Bead autofluor, BoNT-F LC inh, Anthrax LF prot, BoNT A protease) | SARS 3CLpro inh-2 36
O=C(CCS(=O)(=O)c1ccccc1)N1CCN(c2ccc(F)cc2)CC1	SARS 3CLpro inh-1 13 | SARS 3CLpro inh-2 inactive
CCOc1ccccc1NC(=O)Cn1c(=O)oc2ccccc21	none
O=C(NC1CCCCC1)C(c1ccccn1)N(C(=O)Cc1cccs1)c1ccc(Cl)cc1 (centres undefined)	none
COc1ccc(-c2nn(-c3ccccc3)cc2C(=O)O)cc1OC	none
Cc1ccc(NC(=S)N2CCn3cccc3C2c2cccnc2)cc1 (centres undefined)	none
O=C1C2C3C=CC(C3)C2C(=O)N1/N=C/c1ccc(-c2ccccc2[N+](=O)[O-])o1 (centres undefined)	SARS 3CLpro inh-1 12 | SARS 3CLpro inh-2 inactive
O=C1NC(=O)C2(Cc3ccccc3N3CCCC32)C(=O)N1 (centres undefined)	none
Cc1ccc(CN(C(=O)Cn2nnc3ccccc32)C(C(=O)NCc2ccco2)c2cccs2)cc1 (centres undefined)	SARS 3CLpro inh-1 25 | SARS 3CLpro inh-2 19
O=C(COC(=O)CCc1c[nH]c2ccccc12)NC(c1ccccc1)c1ccccc1	SARS 3CLpro inh-1 13 | SARS 3CLpro inh-2 inactive
Cn1c(SCCOc2cccc(Cl)c2)nnc1-c1ccncc1	none
O=C(O)c1ccccc1NS(=O)(=O)c1ccc(NNC(=S)Nc2ccc(OC(F)F)cc2)c([N+](=O)[O-])c1	SARS 3CLpro inh-1 13 | SARS 3CLpro inh-2 inactive
O=C(O)C1CCCCC1C(=O)Nc1ccc(F)c(F)c1 (centres undefined)	none
Cc1cc2ncn(/N=C/c3ccc([N+](=O)[O-])o3)c2cc1C	none
CCOc1ccc2c(C)c(C(=O)O)oc2c1OCC	none
N#Cc1c(-c2ccccc2)nc(SCC(=O)Nc2ccc(OC(F)(F)Cl)cc2)[nH]c1=O	SARS 3CLpro inh-1 16 | SARS 3CLpro inh-2 inactive
O=C(O)c1[nH]c2ccccc2c1C(c1cc(Br)ccc1O)c1c(C(=O)O)[nH]c2ccccc12	SARS 3CLpro inh-1 14 (no result: Bead autofluor, BoNT-F LC inh, Anthrax LF prot, BoNT A protease) | SARS 3CLpro inh-2 15

Screening data (PubChem)
